# PubChem BioAssay (Tox21)
# Records with an inconclusive call do not appear. A number with no mark means an inactive call. Active and inactive are the calls of the source. The call rests on the fitted dose curve; in most records, active means well fitted cell-killing curve with a large enough effect in the repeat runs; inconclusive means weak or mixed curves, or effect the other way; inactive means flat fitted curve, though single readings scatter.
# Assay: cAMP Responsive Elements (CRE) small molecule antagonists, cell-based qHTS assay: qHTS cell viability counter screen (AID 2060913); further: nearly all actives have a fitted effect of over 40% in size
# Details: CRE-bla HEK293T viability, CellTiter-Glo luminescence, 5 h; series mostly up to 92.4 µM; viability change, negative = cytotoxic: at the top concentration
# Outline: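 HEK293T CRE-bla, 2,000 cells/well, 18 h preincubation; cpd in DMSO + NKH477 0.25 uM final, 3 h 37 C/5% CO2; LiveBLAzer 2 h RT, then CellTiter-Glo 30 min RT, luminescence.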
# On the % scale 0 is the no-effect control and ±100 the full control effect; potency means the concentration at half of the fitted maximal effect.
SMILES,"viability change, negative = cytotoxic",Potency
Cc1cc(CC(=O)O)c(C)n1-c1ccc(Cl)cc1,0.85% [at 42.5 µM],
CCCCCCCCCC(=O)OC,8.39%,
COc1ccccc1N1CCN(CC(O)COc2cccc3ccccc23)CC1 (stereo not drawn),-17.1% [at 42.5 µM],
CC(=O)Nc1ccc(C)c(Cl)c1,2.39%,
CCCCOCCOCCOCc1cc2c(cc1CCC)OCO2,-4.46% [at 42.5 µM],
c1ccc(-c2nn[nH]n2)cc1,0.802%,
C=C(C)C(=O)OCC,1.36%,
CC(C)(CCl)c1ccccc1,2.07%,
COC(=O)c1ccc(OC)cc1,-2.31%,
Cc1ccc(N=Nc2c(O)ccc3ccccc23)c(C)c1,1.74% [at 42.5 µM],
CCCCCCCCCCCC[N+](C)(C)CCCCCCCCCCCC,,40.3 µM (active)
CCCCOCC(C)OCC(C)O (stereo not drawn),0.918%,
C=CCCCCCCCC,1.29%,
OC(CCCN1CCCCC1)(c1ccccc1)c1ccccc1,-2.4% [at 42.5 µM],
Cc1ccnc(NS(=O)(=O)c2ccc(N)cc2)n1,1.17% [at 42.5 µM],
CCN1CCc2nc(N)oc2CC1,0.0873% [at 42.5 µM],
CC(C)CC(C)CC(O)CC(C)C (stereo not drawn),,inactive
Cc1ccc(Cl)cc1,,inactive
O=c1oc2c(O)c(O)cc3c(=O)oc4c(O)c(O)cc1c4c23,2.4% [at 18.9 µM],
CCCCC(CC)COCCCN (stereo not drawn),-14.9%,
O=C(O)CNC(=O)c1ccccc1,-0.485% [at 42.5 µM],
Cc1nc2ccc(Cl)cc2[nH]1,1.65%,
CCCCCCCCCCCCC1CO1 (stereo not drawn),-11.4%,
Cc1ccc(N)c([N+](=O)[O-])c1,,inactive
CC/C(=C\C(=N/O)C(N)=O)C(C)[N+](=O)[O-] (stereo not drawn),-9.69%,
Cc1cncc(C)c1,-5.53%,
CCCCCCCCCCCCCC,-3.17%,
C[N+]1(C)CCCC(OC(=O)C(O)(c2ccccc2)c2ccccc2)C1 (stereo not drawn),-0.388% [at 42.5 µM],
